{
  "source": "PubChem BioAssay AID485270",
  "about": "(The Scripps Research Institute Molecular Screening Center, 2010)",
  "note": "Hit rate of the full screen: of about 330,000 compounds, about 5,800 (1.8%) were called active. No stated cut-off is given here; in the data, active means inhibition mostly above about 38% (no sharp cut-off); inactive means mostly below about 40%. The sample as a whole holds a higher share of actives than the screen did.",
  "data": [
    {"target": "Orexin/Hypocretin receptor type 1 (Homo sapiens) (UniProt O43613)", "sequence (O43613 whole entry, looked up)": "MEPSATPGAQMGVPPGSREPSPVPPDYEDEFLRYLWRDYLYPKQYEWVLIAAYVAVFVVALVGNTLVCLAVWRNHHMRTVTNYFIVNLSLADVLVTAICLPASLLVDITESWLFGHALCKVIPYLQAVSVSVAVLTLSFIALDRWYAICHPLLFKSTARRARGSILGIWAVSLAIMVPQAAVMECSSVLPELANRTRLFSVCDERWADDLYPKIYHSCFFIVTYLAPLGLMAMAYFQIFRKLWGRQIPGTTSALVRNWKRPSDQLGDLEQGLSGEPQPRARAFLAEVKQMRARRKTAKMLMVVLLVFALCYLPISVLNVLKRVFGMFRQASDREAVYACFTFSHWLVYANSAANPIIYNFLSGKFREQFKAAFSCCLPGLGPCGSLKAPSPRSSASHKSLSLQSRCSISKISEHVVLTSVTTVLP", "assay": "antagonists of human orexin 1 receptor (OX1R) (AID 485270);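 further: 0% = agonist challenge alone and 100% = reference antagonist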", "conditions": "OX1R-expressing cells, FRET antagonist read-out; at 6.6 µM; stronger effect = higher value", "values": [
      {"smiles": "Cc1ccc(S(=O)(=O)N2C3C=CC(C3)C2C(=O)O)cc1", "note": "(configuration not stated)", "inhibition": "7.96% (inactive)"},
      {"smiles": "C=CCC[C@H](Cc1ccc(F)cc1)C(=O)OC[C@@H](NC(=O)[C@@H](CC=C)CC(=O)N[C@H](CO)Cc1ccccc1)C(C)(C)C", "inhibition": "-2.5% (inactive)"},
      {"smiles": "CN(C(=O)CSc1nnnn1-c1ccccc1)C1CCCCC1", "inhibition": "9.05% (inactive)"},
      {"smiles": "O=C(c1cnccn1)N1CCN(S(=O)(=O)c2cccc(Cl)c2)CC1", "inhibition": "4.72% (inactive)"},
      {"smiles": "O=C(Nc1ccc(-n2cccn2)cc1)C1CCN(Cc2ccsc2)CC1", "inhibition": "-0.73% (inactive)"},
      {"smiles": "O=C(Nc1ccc2sc3ccccc3c(=O)c2c1)c1ccccc1Cl", "inhibition": "86.1% (active)"},
      {"smiles": "CC[C@]12c3[nH]c4ccc(Cl)cc4c3CCN1C(=O)[C@@H](CC(=O)NCCCOC)C[C@@H]2C(=O)N1CCN(C(=O)C2CC2)CC1", "inhibition": "-3.2% (inactive)"},
      {"smiles": "CC[C@]12c3[nH]c4cc(CCC(=O)N(C)C)ccc4c3CCN1C(=O)[C@@H](CC(=O)NCCCn1ccnc1)C[C@@H]2C(=O)N1CCN(C(=O)C2CC2)CC1", "inhibition": "10.3% (inactive)"},
      {"smiles": "COc1cc(C)ccc1OCC(=O)OCC(=O)c1ccc[nH]1", "inhibition": "11.8% (inactive)"},
      {"smiles": "Cc1cccc(NC(=O)c2ccc(S(=O)(=O)N(C)c3ccccc3)cc2)n1", "inhibition": "9.18% (inactive)"},
      {"smiles": "Cc1ccc(S(=O)(=O)N2CCCC(C(=O)N3CCN(C)CC3)C2)cc1", "note": "(configuration not stated)", "inhibition": "16.7% (inactive)"},
      {"smiles": "Cc1noc(C)c1S(=O)(=O)N(CC(=O)NCc1ccc(Cl)cc1)c1ccc2c(c1)OCO2", "inhibition": "80.7% (active)"},
      {"smiles": "CC(=O)N1CCN(C(=O)c2cccc(S(=O)(=O)Nc3ccc(C)cc3)c2)CC1", "inhibition": "-3.44% (inactive)"},
      {"smiles": "Cc1csc(=O)n1CC(=O)Nc1ccc(S(C)(=O)=O)cc1", "inhibition": "7.39% (inactive)"},
      {"smiles": "COc1cccc(N=c2oc3c(C)ncc(CO)c3cc2C(N)=O)c1", "inhibition": "84.6% (active)"},
      {"smiles": "Cc1ccc(C)c(NS(=O)(=O)c2c(C)[nH]c(C)c2C(=O)N2CCCCC2)c1", "inhibition": "49.2% (active)"},
      {"smiles": "O=C(Cn1cnc2cc([N+](=O)[O-])ccc2c1=O)NC(=O)NCc1ccccc1", "inhibition": "23.1% (inactive)"},
      {"smiles": "O=C(N/N=C/c1cc(Br)c(O)c([N+](=O)[O-])c1)C(O)(c1ccccc1)c1ccccc1", "inhibition": "28.3% (inactive)"},
      {"smiles": "Cc1cc(NC(=O)CSCC(=O)NC(C)c2ccccc2)no1", "note": "(configuration not stated)", "inhibition": "-1.97% (inactive)"},
      {"smiles": "Cn1nc(-c2ccc(Cl)cc2)c2cc(C(=O)NCc3ccco3)sc21", "inhibition": "56.6% (active)"},
      {"smiles": "Cc1cccc(C(=O)OCC(=O)NC(C)C2CC3CCC2C3)c1O", "note": "(configuration not stated)", "inhibition": "17.1% (inactive)"},
      {"smiles": "COc1cc(/C=C/C(=O)OCC(=O)NC2CC2)cc(OC)c1OC", "inhibition": "3.2% (inactive)"},
      {"smiles": "CN(CC(=O)O)S(=O)(=O)c1ccc2oc3ccccc3c2c1", "inhibition": "7.24% (inactive)"},
      {"smiles": "COc1cc(/C=C/C(=O)OCC(=O)NCCCc2ccccc2)ccc1O", "inhibition": "5.75% (inactive)"},
      {"smiles": "O=C(Cn1cc(C(F)(F)F)ccc1=O)Nc1ccc2c(c1)OCCO2", "inhibition": "1.4% (inactive)"},
      {"smiles": "COc1cc(NC(=O)COC(=O)c2cc(S(=O)(=O)N3CCOCC3)ccc2F)cc(OC)c1", "inhibition": "15.3% (inactive)"},
      {"smiles": "CC(C)CC1NC(=O)c2cc(Cl)ccc2-n2c1nc1ccccc1c2=O", "note": "(configuration not stated)", "inhibition": "4.11% (inactive)"},
      {"smiles": "CCOc1ccc(N2CC(C(=O)NCCN3C(=O)S/C(=C\\c4cccnc4)C3=O)CC2=O)cc1", "note": "(configuration not stated)", "inhibition": "55.7% (active)"},
      {"smiles": "Cc1nc2ccccc2n1CC(O)c1ccccc1", "note": "(configuration not stated)", "inhibition": "17.1% (inactive)"},
      {"smiles": "CC1CCCCC1NC(=O)Cn1c(=O)cnc2ccccc21", "note": "(configuration not stated)", "inhibition": "7.4% (inactive)"},
      {"smiles": "O=C1CCC/C=C\\C[C@@H](CC(=O)N(CCO)Cc2ccccc2)C(=O)NCCO1", "inhibition": "3.3% (inactive)"},
      {"smiles": "CC(=O)N(O)CCCCCNC(=O)CCC(=O)N(O)CCCCCNC(=O)CCC(=O)N(O)CCCCCNC(=O)CCC(=O)O", "inhibition": "3.94% (inactive)"},
      {"smiles": "COc1cc(/C=C2\\Oc3ccc(C#Cc4ccc(O)cc4)cc3C2=O)cc(OC)c1", "inhibition": "2.43% (inactive)"},
      {"smiles": "c1coc(CNc2ncnc3ccccc23)c1", "inhibition": "37.9% (inactive)"},
      {"smiles": "CCOC(=O)Cc1ncccc1C(=O)Nc1ccc(OC)cc1", "inhibition": "25.1% (inactive)"},
      {"smiles": "O=C(CN1CCCC1)N1CCN(c2ccccc2)CC1", "inhibition": "3.2% (inactive)"},
      {"smiles": "O=C(NN=C1CCC(=NNC(=O)c2cccnc2)CC1)c1cccnc1", "inhibition": "1.73% (inactive)"},
      {"smiles": "Cc1ccc(NC(=O)CN(C)C(=O)c2ccc(Cl)c(S(=O)(=O)NCc3ccco3)c2)cc1", "inhibition": "4.72% (inactive)"},
      {"smiles": "CC1CCCCN1CCCNC(=O)Cn1ncc2c([nH]c3ccccc32)c1=O", "note": "(configuration not stated)", "inhibition": "4.31% (inactive)"},
      {"smiles": "COc1ccc(C(CNC(=O)c2cccc(S(=O)(=O)Nc3ccccc3Cl)c2)N2CCOCC2)cc1", "note": "(configuration not stated)", "inhibition": "34.6% (active)"},
      {"smiles": "COC(=O)C1CCN(C(=O)COC(=O)c2cc(S(=O)(=O)N3CCOCC3)ccc2C)CC1", "inhibition": "-3.08% (inactive)"},
      {"smiles": "Cc1ccc(C(=O)NNC(=O)CSc2nnc3ccccn23)cc1", "inhibition": "0.4% (inactive)"},
      {"smiles": "Cc1ccccc1N1CC(C(=O)Nc2ccc(S(=O)(=O)N3CCCC3)cc2)CC1=O", "note": "(configuration not stated)", "inhibition": "15.4% (inactive)"},
      {"smiles": "Nc1cccnc1Sc1ccccc1", "inhibition": "15.4% (inactive)"},
      {"smiles": "CCOC(=O)CSc1nnc(-c2ccc([N+](=O)[O-])cc2)o1", "inhibition": "58.6% (active)"},
      {"smiles": "COc1ccc(NS(=O)(=O)c2cc(NC(=O)c3ccc(S(=O)(=O)N(C)C)cc3)ccc2N2CCOCC2)cc1", "inhibition": "6.2% (inactive)"},
      {"smiles": "CC(=O)Nc1ccc(NC(=S)NC(=O)c2ccc([N+](=O)[O-])c(C)c2)cc1", "inhibition": "4.21% (inactive)"},
      {"smiles": "Cc1c(Br)ccc(NC(=O)COc2ccccc2C(N)=O)c1C", "inhibition": "1.89% (inactive)"},
      {"smiles": "COc1cc2ccccc2cc1C(=O)N1CCOCC1", "inhibition": "9.14% (inactive)"},
      {"smiles": "COc1ccc(CNC(=O)COC(=O)C(CCSC)N2C(=O)c3ccccc3C2=O)cc1", "note": "(configuration not stated)", "inhibition": "9.55% (inactive)"},
      {"smiles": "Cc1ccc(NC(=O)c2sccc2C)cc1[N+](=O)[O-]", "inhibition": "14.5% (inactive)"},
      {"smiles": "O=C1[C@@H](c2ccccc2)[C@@H](c2ccccc2)N1c1cccnc1", "inhibition": "26% (inactive)"},
      {"smiles": "COc1cc(Cl)ccc1OCc1cc(C(=O)N(C)CCc2c(C)n[nH]c2C)no1", "inhibition": "71.9% (active)"},
      {"smiles": "CCCOc1ccc(Cc2c(Cl)nc(SC)nc2NC)cc1", "inhibition": "48.2% (active)"},
      {"smiles": "COc1ccc(-n2c(C)cc(C(=O)COC(=O)c3cc(OC)c(OC)cc3NC(=O)c3cccs3)c2C)cc1", "inhibition": "1.91% (inactive)"},
      {"smiles": "COc1ccc(-c2c(C)cc3oc(=O)cc(-c4ccccc4)c3c2C)cc1C=O", "inhibition": "4.68% (inactive)"},
      {"smiles": "Fc1ccc(Nc2nnns2)cc1", "inhibition": "11.1% (inactive)"},
      {"smiles": "O=c1[nH]c(-c2cccs2)nc2ccccc12", "inhibition": "42.7% (inactive)"},
      {"smiles": "Cc1ccc(S(=O)(=O)NCC(C)NS(C)(=O)=O)cc1", "note": "(configuration not stated)", "inhibition": "4.32% (inactive)"},
      {"smiles": "Cc1cccc(OP(=O)(Nc2c(C)n(C)n(-c3ccccc3)c2=O)Oc2cccc(C)c2)c1", "inhibition": "61.5% (active)"},
      {"smiles": "N/C(=N\\OC(=O)c1ccc2c(c1)OCO2)c1ccc(Br)cc1", "inhibition": "10.9% (inactive)"},
      {"smiles": "CN=C(Nc1cccc(S(=O)(=O)N2CCOCC2)c1)c1ccccc1", "inhibition": "2.1% (inactive)"},
      {"smiles": "CCN(CC)C(=O)[C@H]1CC(CC(=O)NCc2ccco2)C(=O)N2CCc3c([nH]c4ccccc34)[C@]12C", "note": "(some centres not stated)", "inhibition": "6.65% (inactive)"},
      {"smiles": "O=C(Nc1ccc(Br)cn1)c1ccc([N+](=O)[O-])cc1Cl", "inhibition": "13.9% (inactive)"},
      {"smiles": "COc1ccccc1-n1c(-c2cc(-c3ccco3)[nH]n2)n[nH]c1=S", "inhibition": "4.56% (inactive)"},
      {"smiles": "Cc1c(CN2CC[C@@H](N3CCN(c4ccccn4)CC3)[C@H](O)C2)[nH]c2ccc(F)cc12", "inhibition": "-1.02% (inactive)"},
      {"smiles": "COc1ccc(/C=C2\\SC(=O)N(CCC(=O)NC3CCS(=O)(=O)C3)C2=O)cc1", "note": "(configuration not stated)", "inhibition": "49.4% (active)"},
      {"smiles": "COc1ccc(C(=O)COC(=O)CN2C(=O)C3CC=CCC3C2=O)c(OC)c1", "note": "(configuration not stated)", "inhibition": "0.55% (inactive)"},
      {"smiles": "COc1ccc(C(=O)OCC(=O)Nc2ccc3[nH]c(=O)[nH]c3c2)c(OC)c1OC", "inhibition": "18% (inactive)"},
      {"smiles": "O=C(CCCN1C(=O)c2cccc3cccc(c23)C1=O)N1CCN(Cc2ccc3c(c2)OCO3)CC1", "inhibition": "52.3% (inactive)"},
      {"smiles": "O=C(Nn1cnnc1)c1ccc([N+](=O)[O-])cc1", "inhibition": "22.3% (inactive)"},
      {"smiles": "CC[n+]1cc(C)ccc1/C=C/c1ccc(N(C)C)cc1", "inhibition": "52.2% (active)"},
      {"smiles": "Cc1ccc(S(=O)(=O)Nc2ccc3c(c2)C(=O)N([C@H](C)CO)C[C@@H](C)[C@@H](CN(C)C(=O)Nc2cccc4ccccc24)O3)cc1", "inhibition": "2.14% (inactive)"},
      {"smiles": "C=CC(COCc1ccccc1)N(CC(=O)OC)S(=O)(=O)c1cc(Br)ccc1OC", "note": "(configuration not stated)", "inhibition": "20.4% (inactive)"},
      {"smiles": "O=C(NCc1ccccc1)c1onc(CSc2ccncc2)c1C(=O)NCc1ccccc1", "inhibition": "16.4% (inactive)"},
      {"smiles": "O=C(Cn1cnc2c(OCc3ccccc3)ncnc21)NCCCn1ccnc1", "inhibition": "-0.28% (inactive)"},
      {"smiles": "CC(C)N(C(=O)[C@H]1C[C@H](CC(=O)NC(C)(C)C)C(=O)N2CCc3c([nH]c4ccc(Cl)cc34)[C@]12C)C(C)C", "inhibition": "8.54% (inactive)"},
      {"smiles": "Cc1ccc(-n2[nH]c(C)c(/C=N/N3C(=O)c4cccc5cccc(c45)C3=O)c2=O)cc1", "inhibition": "67% (active)"},
      {"smiles": "COc1ccc(C(=O)O/N=C(\\N)c2ccccn2)cc1[N+](=O)[O-]", "inhibition": "28.6% (active)"},
      {"smiles": "O=C(COc1cccnc1[N+](=O)[O-])Nc1ccc(Cl)cc1F", "inhibition": "9.99% (inactive)"},
      {"smiles": "Cc1ccsc1C(=O)OCC(=O)NCCc1ccccc1", "inhibition": "1.76% (inactive)"},
      {"smiles": "O=C(CSCc1ccccc1)Nc1ccccc1", "inhibition": "4.92% (inactive)"},
      {"smiles": "CCCCNc1c(-c2cccc(Sc3ccc(OC)cc3)c2)nc2ccccn12", "inhibition": "32.8% (inactive)"},
      {"smiles": "O=C(O[C@H]1[C@H](Cc2ccccc2)NS(=O)(=O)[C@H]2C[C@@H]3C=C[C@]12O3)c1ccc([N+](=O)[O-])cc1", "inhibition": "15.9% (inactive)"},
      {"smiles": "CNc1ccc(NC(C)=O)cc1[N+](=O)[O-]", "inhibition": "59.9% (active)"},
      {"smiles": "Nc1ncnc2c1ncn2[C@@H]1O[C@H](CNCc2cccn2-c2nccs2)[C@@H](O)[C@H]1O", "inhibition": "5.52% (inactive)"},
      {"smiles": "O=C(CN1C(=O)NC(Cc2c[nH]c3ccccc23)C1=O)Nc1ccccc1C(F)(F)F", "note": "(configuration not stated)", "inhibition": "3.6% (inactive)"}
    ]}
  ]
}
